Measurements published in PubChem BioAssay (Tox21).
Results filed as inconclusive are left out. The source made the active and inactive calls. Unless noted, the call rests on the fitted dose curve; in most records, active means well fitted curve in the direction sought with a large enough effect in the repeat runs; inconclusive means weak or mixed curves; inactive means no such curve, though single readings can be large; an effect the other way counts as inactive or inconclusive.

What was measured:
[1] = A CellTox Green Cytotoxicity Assay to monitor cytotoxicity in HepG2 cells - 8 hour (AID 1224890); further: nearly all actives have a fitted effect of over 45% in size
In short: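 Fluorescent DNA-binding dye, 600 HepG2 cells/well, 5 h preincubation then compound in DMSO; same plates read at 0–40 h, 37 C.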

[2] = qHTS assay to identify small molecule antagonists of the androgen receptor (AR) signaling pathway using the MDA cell line in the presence of 0.5 nM R1881 - cell viability counter screen (AID 1259242); further: nearly all actives have a fitted effect of over 45% in size
In short: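 Human breast carcinoma MDA-kb2 cells, cultured without CO2, receive compounds alongside 0.5 nM (final) R1881 agonist. After 16 hr at 37C, viability is taken as live-cell protease signal.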

[3] = biological target: Estrogen receptor (Homo sapiens) (UniProt P03372); assay: qHTS assay to identify small molecule antagonists of the estrogen receptor alpha (ER-alpha) signaling pathway using the BG1 cell line in the presence of 0.1 nM 17-beta-estradiol (AID 1259244); further: nearly all actives have a fitted effect of over 50% in size
In short: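 Seeding of stripped-serum-adapted VM7Luc4E2 cells, 24 h attachment, compound transfer, then 0.1 nM final 17beta-estradiol; after 22 h incubation, ONE-Glo reagent and luminescence reading.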

[4] = qHTS assay to identify small molecule HDAC inhibitors (AID 1259364); further: potency means the concentration at half of the fitted maximal effect;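 further: wild-type HCT-116 cells with endogenous class I/II HDAC activity; nearly all actives have a fitted effect of over 45% in size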
In short: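 After a 2 hr compound incubation (37C, 5% CO2), HCT-116 cells seeded at 1,500/well the day before received HDAC-Glo reagent; signal read as luminescence after 30 min at room temperature.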

[5] = qHTS assay to identify small molecule HDAC inhibitors - cell viability counter screen (AID 1259365); further: series mostly up to about 92 µM; nearly all actives have a fitted effect of over 50% in size
In short: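 Following a 2hr exposure of overnight-plated wild-type HCT-116 cells to DMSO-delivered compounds, CellTiter-Glo was added and luminescence recorded after 30min at room temperature.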

[6] = qHTS assay to identify small molecule agonists of the sonic hedgehog signaling (Shh) pathway - cell viability counter screen (AID 1259366); further: nearly all actives have a fitted effect of over 50% in size; further: potency means the concentration at half of the fitted maximal effect
In short: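 After a 4hr attachment at 37C, NIH/3T3 cells bearing an integrated Gli1-driven luciferase reporter were dosed with compounds. Treatment lasted 24hr, with the final hour including CellTiter-Fluor for a fluorescence viability measurement.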

[7] = qHTS assay to identify small molecule antagonists of the sonic hedgehog signaling (Shh) pathway - cell viability counter screen (AID 1259367); further: nearly all actives have a fitted effect of over 55% in size; further: potency means the concentration at half of the fitted maximal effect
In short: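 Viability was read by CellTiter-Fluor fluorescence in the same wells, reagent added 23 hr into compound treatment and incubated 1 hr at 37C. The 3T3 Gli1-Luc reporter cells (2,000/well) received conditioned medium after compound and ran 24 hr.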

[8] = qHTS assay to identify small molecule phospholipidosis (PLD) inducers (AID 1259344; active means well fitted curve in the direction sought with a large enough effect; an effect the other way counts as inactive or inconclusive; further: potency means the concentration at half of the fitted maximal effect)
In short: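 Phospholipid accumulation was scored by imaging: fixed, Hoechst-counterstained HepG2 cells stained with LipidTOX Red after 24 h compound exposure at 37 C. Read-outs were pit count and pit intensity per well or per cell, with amiodarone and DMSO controls.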

[9] = biological target: Androgen receptor (Homo sapiens) (UniProt P10275); assay: qHTS assay to identify small molecule antagonists of the androgen receptor (AR) signaling pathway using the MDA cell line in the presence of 0.5 nM R1881 (AID 1259243); further: nearly all actives have a fitted effect of over 50% in size
In short: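 Cells: MDA-kb2 (MMTV-luc). Stimulus: 0.5 nM R1881. Time: 16 hr, 37C, no CO2. Detection: ONE-Glo luminescence after 30 min at RT.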

[10] = qHTS assay to identify small molecule antagonists of the estrogen receptor alpha (ER-alpha) signaling pathway using the BG1 cell line in the presence of 0.1 nM 17-beta-estradiol - cell viability counter screen (AID 1259241); further: nearly all actives have a fitted effect of over 40% in size
In short: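 Measures cytotoxicity alongside the ER-alpha antagonist readout: VM7Luc4E2 cells, charcoal-stripped serum, 0.1 nM 17beta-estradiol final, 22 hr compound incubation at 37C, CellTiter-Fluor fluorescence.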

Measured: Potency

Androgen receptor (Homo sapiens), sequence (P10275 whole entry, looked up): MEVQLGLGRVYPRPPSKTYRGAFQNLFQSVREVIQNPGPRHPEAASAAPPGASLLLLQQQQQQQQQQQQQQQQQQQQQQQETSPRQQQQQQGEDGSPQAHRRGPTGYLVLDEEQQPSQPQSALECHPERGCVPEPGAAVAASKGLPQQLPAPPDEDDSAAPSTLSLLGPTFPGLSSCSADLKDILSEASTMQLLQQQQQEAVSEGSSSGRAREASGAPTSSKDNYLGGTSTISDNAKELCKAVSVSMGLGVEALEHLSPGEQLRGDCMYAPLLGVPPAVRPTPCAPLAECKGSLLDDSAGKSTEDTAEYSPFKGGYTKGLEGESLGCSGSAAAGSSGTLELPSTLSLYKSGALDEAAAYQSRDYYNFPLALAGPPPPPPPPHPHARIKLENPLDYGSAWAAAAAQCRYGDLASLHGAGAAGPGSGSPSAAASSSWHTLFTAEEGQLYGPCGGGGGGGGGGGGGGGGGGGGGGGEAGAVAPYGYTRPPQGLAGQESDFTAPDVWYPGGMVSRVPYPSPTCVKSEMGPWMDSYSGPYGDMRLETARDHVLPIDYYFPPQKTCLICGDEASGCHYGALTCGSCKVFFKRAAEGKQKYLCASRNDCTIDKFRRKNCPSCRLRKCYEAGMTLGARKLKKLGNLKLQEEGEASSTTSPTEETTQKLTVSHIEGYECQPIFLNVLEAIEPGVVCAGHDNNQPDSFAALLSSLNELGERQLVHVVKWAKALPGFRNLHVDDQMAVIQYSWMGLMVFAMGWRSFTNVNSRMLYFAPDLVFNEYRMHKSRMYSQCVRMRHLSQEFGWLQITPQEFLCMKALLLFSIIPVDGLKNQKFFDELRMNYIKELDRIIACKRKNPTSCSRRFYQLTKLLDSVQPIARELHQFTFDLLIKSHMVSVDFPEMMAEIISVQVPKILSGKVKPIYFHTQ
Estrogen receptor (Homo sapiens), sequence (P03372 whole entry, looked up): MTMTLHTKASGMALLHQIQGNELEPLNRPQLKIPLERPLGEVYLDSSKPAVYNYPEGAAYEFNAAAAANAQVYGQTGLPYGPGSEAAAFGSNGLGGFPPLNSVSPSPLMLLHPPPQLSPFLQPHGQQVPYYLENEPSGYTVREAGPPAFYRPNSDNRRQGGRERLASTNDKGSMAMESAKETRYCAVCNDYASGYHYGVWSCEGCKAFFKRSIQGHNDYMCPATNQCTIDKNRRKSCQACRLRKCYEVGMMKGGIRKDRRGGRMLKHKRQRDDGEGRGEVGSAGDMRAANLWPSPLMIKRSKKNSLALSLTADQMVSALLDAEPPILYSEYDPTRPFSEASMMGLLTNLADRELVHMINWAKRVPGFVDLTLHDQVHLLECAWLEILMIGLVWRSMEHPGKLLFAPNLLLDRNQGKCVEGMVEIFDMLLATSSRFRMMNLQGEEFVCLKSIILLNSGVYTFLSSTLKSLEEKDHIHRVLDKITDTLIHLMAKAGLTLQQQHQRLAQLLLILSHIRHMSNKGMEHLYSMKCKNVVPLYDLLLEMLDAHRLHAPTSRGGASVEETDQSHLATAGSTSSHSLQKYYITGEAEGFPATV

CCCCOC(=O)C(C)Oc1ccc(Oc2ccc(C(F)(F)F)cn2)cc1 (stereo not given)
inactive: [1] | [2] | [3] | [4] | [5] | [6] | [7]

CC(=O)S[C@H](C(=O)N[C@H]1Cc2ccccc2[C@H]2CCC[C@@H](C(=O)O)N2C1=O)C(C)C
inactive: [1] | [2] | [4] | [5] | [6] | [7]

Nc1ncnc2c1ncn2[C@@H]1O[C@H](CO)[C@@H](O)[C@H]1O
inactive: [1] | [2] | [8] | [4] | [5] | [6] | [7]

C=C[Si](OCC)(OCC)OCC
inactive: [1] | [2] | [4] | [5] | [6] | [7]

CC(=O)Oc1cccc2c1C(=O)c1c(OC(C)=O)cc(C(=O)O)cc1C2=O
inactive: [1] | [8] | [4] | [5] | [6] | [7]

CC(C)(O)C(=O)O
inactive: [1] | [2] | [4] | [5] | [6] | [7]

CCCC(=O)OCCC(C)C
inactive: [9] | [4] | [5] | [6] | [7]

Cc1ccc(NC=O)c(C)c1
inactive: [1] | [4] | [5] | [6] | [7]

CCOc1ccc2c(c1)C(C)CC(C)(C)N2 (stereo not given)
inactive: [10] | [9] | [4] | [6]

Oc1ccc(CCNCCCCCCNCCc2ccccc2)cc1O
inactive: [1] | [2] | [8] | [4] | [5]
active: [6] 29.8 µM

O=C1c2ccccc2C(=O)c2c1ccc(O)c2O
active: [4] 29.8 µM
inactive: [1] | [8] | [5]

CCCCCCCCCCCC(=O)OCC
inactive: [1] | [2] | [3] | [4] | [6] | [7]

CC1(C)C(=O)NC(=O)N1CO
inactive: [1] | [2] | [4] | [5] | [6] | [7]

Clc1nc2ccccc2nc1Cl
inactive: [1] | [4] | [5] | [6] | [7]

Cc1c(Cl)cccc1Nc1ccccc1C(=O)O
inactive: [1] | [2] | [8] | [4] | [5] | [6] | [7]

c1ccc(CCNc2nc(-c3ccccc3)cs2)cc1
active: [4] 2.98 µM
inactive: [10] | [3] | [8] | [5] | [6] | [7]

CC(C)CCCCCCCOC(=O)c1ccc(C(=O)OCCCCCCCC(C)C)c(C(=O)OCCCCCCCC(C)C)c1
inactive: [1] | [2] | [4] | [5] | [6]
active: [7] 42.6 µM

O=c1[nH]nc(-c2ccc([N+](=O)[O-])o2)o1
inactive: [1] | [3] | [4] | [5]

CC(C)=CCC[C@H](C)CCO
inactive: [10] | [2] | [3] | [4] | [5] | [6] | [7]

CC(C)(C(=O)O)c1ccc(C(O)CCCN2CCC(C(O)(c3ccccc3)c3ccccc3)CC2)cc1 (stereo not given)
inactive: [1] | [2] | [8] | [4] | [5] | [6] | [7]

Clc1ccccc1-c1nc(-c2ccncc2)no1
active: [4] 2.66 µM
inactive: [1] | [2] | [8] | [5] | [6]

CCCCCCCCNC
inactive: [1] | [2] | [4] | [5] | [6]

Clc1cc(Cl)c2c(c1)N=C1CCCCCN1C2
inactive: [1] | [2] | [3] | [5] | [6] | [7]

O=C(NC1CCN(CCc2c[nH]c3ccccc23)CC1)c1ccccc1
inactive: [1] | [2] | [5] | [7]

C[C@]12CCC(=O)C=C1[C@@H]1C[C@@H]1[C@H]1[C@@H]3[C@@H]4C[C@@H]4[C@@]4(CCC(=O)O4)[C@@]3(C)CC[C@@H]12
inactive: [1] | [2] | [4] | [5] | [6] | [7]
active: [8] 11.2 µM

Oc1ccc(Oc2ccccc2)cc1
inactive: [10] | [2] | [3] | [4] | [5] | [6] | [7]

O=Cc1ccc([N+](=O)[O-])cc1
inactive: [1] | [2] | [3] | [4] | [5] | [6] | [7]

CCCOC(C)=O
inactive: [1] | [9] | [3] | [4] | [6] | [7]

CCCCOc1ccc(N)cc1
inactive: [1] | [3] | [4] | [5] | [6]

CCCCCCCCC(=O)OCC(C)OC(=O)CCCCCCCC (stereo not given)
inactive: [1] | [2] | [4] | [5] | [6] | [7]

O=C(N[C@@H](Cc1ccccc1)[C@@H](O)C(=O)N1C[C@@H](O)[C@@H](O)C1)c1cc2cc(Cl)ccc2[nH]1
inactive: [2] | [3] | [4] | [5]

CCCCCCCCCCCCCCCCC(=O)O
inactive: [1] | [9] | [4] | [5] | [6]
